Consider 10 compounds from PubChem BioAssay (NCI).

Assay [1] is described as follows: NCI Yeast Anticancer Drug Screen. Data for the rad50 strain (AID 155).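 Note: 0% = growth of vehicle-only cultures of the same strain.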 To be noted: S. cerevisiae rad50 strain growth inhibition, active compounds read high. In a few lines:
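Readout: growth inhibition relative to vehicle-treated cultures. Compound exposure was carried out in a genetically defined yeast strain deficient in DNA damage repair.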

Assay [2] is described as follows: NCI Yeast Anticancer Drug Screen. Data for the mec2-1 strain (AID 157). As to conditions: S. cerevisiae mec2-1 strain, active compounds read high. In a few lines:
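Vehicle-treated cultures served as reference for growth inhibition of compound-exposed mec2-1 yeast.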

Assay [3] is described as follows: NCI Yeast Anticancer Drug Screen. Data for the sgs1 mgt1 strain (AID 161).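 Note: 0% = growth of cultures given vehicle only.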 To be noted: S. cerevisiae sgs1 mgt1 strain, active compounds read high. The procedure, abridged:
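Test agents were incubated with a DNA-repair-mutant yeast strain. Growth was then read and compared against vehicle-treated controls.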

The nature of assay [4]: NCI Yeast Anticancer Drug Screen. Data for the cln2 rad14 strain (AID 165).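 Note: 0% = growth equal to vehicle treated cultures.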 To be noted: S. cerevisiae cln2 rad14 strain, active compounds read high. The procedure, abridged: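 Each compound was tested on cln2 rad14 yeast. Inhibition of growth was calculated against vehicle-exposed controls.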
The nature of assay [5]: NCI Yeast Anticancer Drug Screen. Data for the bub3 strain (AID 167). As to conditions: S. cerevisiae bub3 mutant strain, active compounds read high. The procedure, abridged:
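Readout: yeast growth inhibition, expressed relative to vehicle-only wells. The test organism is a mutant strain from a panel with lesions in DNA repair or checkpoint genes.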

The nature of assay [6]: NCI Yeast Anticancer Drug Screen. Data for the mlh1 rad18 strain (AID 175). As to conditions: S. cerevisiae mlh1 rad18 strain growth inhibition, active compounds read high. The procedure, abridged:
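Vehicle-treated cultures served as the reference for growth inhibition in a yeast strain carrying DNA damage repair alterations exposed to each compound.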

Setting [7] is: at 5.0 µM (retest, dose inferred, filed as 0.5).
The mark [8] stands for this setting: at 50.0 µM (retest, dose inferred, filed as 5.0).

The structures appear in SMILES notation. This is part of a sample that, as a whole, favours compounds with a hit. Of some 79,000 tested, about 15% had one in any assay. Values without a mark were called inactive. Calls of active or inactive are those of the source. Cut-off read from the data, not from the text of the source: active = growth inhibition above about 70%; inactive = the rest.

With `O=C(c1ccccc1)c1ccc2c(c1)CCCC2`, the growth inhibition is -4% in assay [1] (setting [7]); -14% in assay [1] (setting [8]); 76.5% (active) in assay [1] (at 50.0 µM); -12% in assay [2] (setting [7]); -23% in assay [2] (setting [8]); 60.2% in assay [2] (at 50.0 µM). Besides, the growth inhibition in assay [3] (setting [7]) was -5%; in assay [3] (setting [8]), -6%; in assay [3] (at 50.0 µM), 76.8% (active); in assay [4] (setting [7]), -5%; in assay [4] (setting [8]), -48%; in assay [4] (at 50.0 µM), 19.6%. In addition, the growth inhibition in assay [5] (setting [7]) was 2%; in assay [5] (setting [8]), 49%; in assay [5] (at 50.0 µM), 69.7%; in assay [6] (setting [7]), 0%; in assay [6] (setting [8]) it was -29%; in assay [6] (at 50.0 µM) it was 71.4% (active).

As for `Nc1nc(N)c(C(=O)SCc2ccccc2)nc1Cl`, the growth inhibition in assay [1] (setting [7]) was 6%; in assay [1] (setting [8]) it was 70% (active); in assay [1] (at 50.0 µM), 66%; in assay [2] (setting [7]), 2%; in assay [2] (setting [8]), 57%; in assay [2] (at 50.0 µM), 58.9%. Also, the growth inhibition in assay [3] (setting [7]) was 3%; in assay [3] (setting [8]), 52%; in assay [3] (at 50.0 µM) it was 97.4% (active); in assay [4] (setting [7]), 2%; in assay [4] (setting [8]), 70% (active); in assay [4] (at 50.0 µM), 4.95%. The growth inhibition in assay [5] (setting [7]) is -2%; in assay [5] (setting [8]), 62%; in assay [5] (at 50.0 µM), 7.45%; in assay [6] (setting [7]), 5%; in assay [6] (setting [8]) it was 94% (active); in assay [6] (at 50.0 µM), 69.3%.

For `CCc1cccc(CC)c1NC(=O)CS`, the growth inhibition is -151% in assay [1] (setting [7]); 93% (active) in assay [1] (setting [8]); 98% (active) in assay [1] (at 50.0 µM); -51% in assay [2] (setting [7]); 94% (active) in assay [2] (setting [8]); 97.7% (active) in assay [2] (at 50.0 µM). For the same compound, the growth inhibition in assay [3] (setting [7]) is -64%; in assay [3] (setting [8]), 90% (active); in assay [3] (at 50.0 µM), 61.7%; in assay [4] (setting [7]), -72%; in assay [4] (setting [8]), 90% (active); in assay [4] (at 50.0 µM), 95.8% (active). In addition, the growth inhibition in assay [5] (setting [7]) is -85%; in assay [5] (setting [8]), 92% (active); in assay [5] (at 50.0 µM), 97.8% (active); in assay [6] (setting [7]), -132%; in assay [6] (setting [8]) it was 93% (active); in assay [6] (at 50.0 µM) it was 98% (active).

Turning to `O=C1C(=O)N(c2ccccc2)N=C1N=Nc1ccccc1`, the growth inhibition was 4% in assay [1] (setting [7]); 33% in assay [1] (setting [8]); 90.4% (active) in assay [1] (at 50.0 µM); 8% in assay [2] (setting [7]); 80% (active) in assay [2] (setting [8]); 86.7% (active) in assay [2] (at 50.0 µM). The growth inhibition was 14% in assay [3] (setting [7]); 63% in assay [3] (setting [8]); 96.2% (active) in assay [3] (at 50.0 µM); 2% in assay [4] (setting [7]); 43% in assay [4] (setting [8]); 41.8% in assay [4] (at 50.0 µM). In addition, the growth inhibition is 14% in assay [5] (setting [7]); 73% (active) in assay [5] (setting [8]); 69% in assay [5] (at 50.0 µM); 14% in assay [6] (setting [7]); 77% (active) in assay [6] (setting [8]); 56% in assay [6] (at 50.0 µM).

Turning to `C[Si](C)(C)CC(c1ccccc1)C(O)c1ccccc1` (stereo not given), the growth inhibition is -7% in assay [1] (setting [7]); 96% (active) in assay [1] (setting [8]); 98.5% (active) in assay [1] (at 50.0 µM); -4% in assay [2] (setting [7]); 98% (active) in assay [2] (setting [8]); 97.8% (active) in assay [2] (at 50.0 µM). Also, the growth inhibition in assay [3] (setting [7]) is -3%; in assay [3] (setting [8]), 98% (active); in assay [3] (at 50.0 µM) it was 98% (active); in assay [4] (setting [7]), 0%; in assay [4] (setting [8]), 97% (active); in assay [4] (at 50.0 µM), 93.9% (active). Further, the growth inhibition in assay [5] (setting [7]) was 0%; in assay [5] (setting [8]), 98% (active); in assay [5] (at 50.0 µM), 98.7% (active); in assay [6] (setting [7]), 1%; in assay [6] (setting [8]), 98% (active); in assay [6] (at 50.0 µM), 98.8% (active).

Take `O=S(=O)(Nc1ccccc1)c1ccccc1C=C(c1ccccc1)c1ccccc1`: the growth inhibition is 37% in assay [1] (setting [7]); 75% (active) in assay [1] (setting [8]); 85.1% (active) in assay [1] (at 50.0 µM); 35% in assay [2] (setting [7]); 90% (active) in assay [2] (setting [8]); 86% (active) in assay [2] (at 50.0 µM). Further, the growth inhibition was 46% in assay [3] (setting [7]); 90% (active) in assay [3] (setting [8]); 86.5% (active) in assay [3] (at 50.0 µM); 13% in assay [4] (setting [7]); 84% (active) in assay [4] (setting [8]); 80.3% (active) in assay [4] (at 50.0 µM). In addition, the growth inhibition in assay [5] (setting [7]) is 43%; in assay [5] (setting [8]) it was 82% (active); in assay [5] (at 50.0 µM), 80.3% (active); in assay [6] (setting [7]), 81% (active); in assay [6] (setting [8]), 84% (active); in assay [6] (at 50.0 µM) it was 85.8% (active).

Turning to `O=C(O)CSCc1cc2c3ccccc3sc2c2ccccc12`, the growth inhibition was 49% in assay [1] (setting [7]); 99% (active) in assay [1] (setting [8]); 97.9% (active) in assay [1] (at 50.0 µM); 29% in assay [2] (setting [7]); 99% (active) in assay [2] (setting [8]); 97.2% (active) in assay [2] (at 50.0 µM). The growth inhibition is 30% in assay [3] (setting [7]); 98% (active) in assay [3] (setting [8]); 93.2% (active) in assay [3] (at 50.0 µM); 52% in assay [4] (setting [7]); 99% (active) in assay [4] (setting [8]); 97.7% (active) in assay [4] (at 50.0 µM). Besides, the growth inhibition in assay [5] (setting [7]) was 31%; in assay [5] (setting [8]), 99% (active); in assay [5] (at 50.0 µM), 96.8% (active); in assay [6] (setting [7]), 35%; in assay [6] (setting [8]), 99% (active); in assay [6] (at 50.0 µM), 98.5% (active).

Consider `O=C(O)/C=C/C(=O)c1ccc(O)cc1`, for which the growth inhibition in assay [1] (setting [7]) is 25%; in assay [1] (setting [8]) it was 97% (active); in assay [1] (at 50.0 µM), 95.7% (active); in assay [2] (setting [7]), 9%; in assay [2] (setting [8]), 94% (active); in assay [2] (at 50.0 µM), 95.8% (active). The growth inhibition was 28% in assay [3] (setting [7]); 93% (active) in assay [3] (setting [8]); 94.6% (active) in assay [3] (at 50.0 µM); 7% in assay [4] (setting [7]); 91% (active) in assay [4] (setting [8]); 91.3% (active) in assay [4] (at 50.0 µM). The growth inhibition in assay [5] (setting [7]) is 5%; in assay [5] (setting [8]), 95% (active); in assay [5] (at 50.0 µM), 92% (active); in assay [6] (setting [7]), 32%; in assay [6] (setting [8]), 98% (active); in assay [6] (at 50.0 µM), 96% (active).

For `CCCCCN(CCC)CCCCCCCCCN1CCCc2cc(OC)ccc21`, the growth inhibition was -8% in assay [1] (setting [7]); -2% in assay [1] (setting [8]); 97.3% (active) in assay [1] (at 50.0 µM); -6% in assay [2] (setting [7]); -7% in assay [2] (setting [8]); 97.7% (active) in assay [2] (at 50.0 µM). Further, the growth inhibition was 2% in assay [3] (setting [7]); 2% in assay [3] (setting [8]); 62.9% in assay [3] (at 50.0 µM); -7% in assay [4] (setting [7]); -10% in assay [4] (setting [8]); 97% (active) in assay [4] (at 50.0 µM). The growth inhibition in assay [5] (setting [7]) is -4%; in assay [5] (setting [8]), -3%; in assay [5] (at 50.0 µM), 91% (active); in assay [6] (setting [7]) it was -5%; in assay [6] (setting [8]) it was -5%; in assay [6] (at 50.0 µM) it was 98% (active).

For the compound `CCCCCCCCCCS(=O)(=O)Nc1ccc(C(=O)NN)cc1`, the growth inhibition in assay [1] (setting [7]) is 60%; in assay [1] (setting [8]), 83% (active); in assay [1] (at 50.0 µM), 92.6% (active); in assay [2] (setting [7]), 29%; in assay [2] (setting [8]) it was 48%; in assay [2] (at 50.0 µM) it was 71% (active). For the same compound, the growth inhibition was 42% in assay [3] (setting [7]); 82% (active) in assay [3] (setting [8]); 89.5% (active) in assay [3] (at 50.0 µM); 54% in assay [4] (setting [7]); 80% (active) in assay [4] (setting [8]); 91% (active) in assay [4] (at 50.0 µM). Moreover, the growth inhibition is 48% in assay [5] (setting [7]); 82% (active) in assay [5] (setting [8]); 79% (active) in assay [5] (at 50.0 µM); 69% in assay [6] (setting [7]); 87% (active) in assay [6] (setting [8]); 92.7% (active) in assay [6] (at 50.0 µM).
